Whole data set: some 25,000 sequences, median “ln(normalized median fluorescence intensity)” near 7.1, cut for the highest 2% near 10. The entries come from a sample that favours the highest values as a whole.

This assay deals with PfSIP2 AP2 domain 1 (GST-tagged). In words: gcPBM binding intensity (ln(normalized median fluorescence intensity)); higher = stronger DNA binding. In short, it runs like this:
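Binding intensity is defined as the maximum Masliner-normalised natural-log median intensity across replicate spots for either probe orientation. It was measured on an Agilent 4 × 180k array of primer-extended double-stranded 36-bp intergenic genomic probes and negative controls, to which GST-tagged P. falciparum DNA-binding domains made in E. coli were applied for 1 h in 1× PBS with 1% milk, 0.2 mg/ml BSA, 0.5% salmon testes DNA and 0.03% Triton X-100. Detection was by Alexa488 anti-GST antibody and scanning at 488 nm.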
Regarding “TATGCAAGGAACCACACACACACACGGAAATGTATA [CACACA_site6490]”, the “gcPBM binding intensity (ln)” value worked out at 6.94.
For “ATAGTATCTGGTAGCTGTACGAGTCGTATAGTGCAG [XGTACX_site2542]”, the “gcPBM binding intensity (ln)” value stood at 8.25.
As to “CAAAAAAAAAAAAAAACACACATTAAATTATAAAGA [CACACA_site2613]”, the “gcPBM binding intensity (ln)” value was found to be 6.77.
Next, “AGGATATAAAGTTGTGCATGTCAAGTGCACCGTATT [TGCATGCA_site451]”: 12.2; “TATGTGCACCCATATACACACACAAATACAATGATA [CACACA_site8295]”: 12.3.
As for “ATATAAAGTATGTTAGTGCACTTTTTTTTTTTTTTT [GTGCAC_site9419]”, the figure is 11.2; as for “CCAGTGTGCACCTTGCGTACATATTAAATTAATTAA [XGTACX_site3729]”, 12.2.
Next, “AATTATTGTGAAGGGAAAACAAAAAAGTTTATAATT [CACACA_negctrl_site1337]”: 6.87; “ATAATAATAAAGTGAACACACACATATAATATATAT [CACACA_site9378]”: 7.19.
In the case of “TATTATTAATATGTATGGTTGTAATCTGTGTCTCCT [TGCATGCA_negctrl_site190]”, the “gcPBM binding intensity (ln)” value came out at 7.12.
Take “ATTTAAAAGTTGGTAGTGCATTAAAAATAACAAAAA [GTGCAC_site9835]”: the “gcPBM binding intensity (ln)” value was found to be 8.96.
Next, “GTCCTTCATCATATTTAACACACAGAGAAAAAGCGG [CACACA_site7979]”: 7.68; “AAATTTAACAACTTCAAACACACAATATATATATAT [CACACA_site2092]”: 8.91.
Next, “GGAAAAAGAAATTAATGTACATGTGGATGTATGAGG [XGTACX_site5468]”: 7.25; “AGAATATATATAATAGTGCAATGTACAATGAACAAA [GTGCAC_site9577]”: 8.01.
Turning to “TTTTGTAGTTTATAAATAAAAGAGAATATGGTGCTT [CACACA_negctrl_site413]”, the “gcPBM binding intensity (ln)” value came out at 7.7.
As for “TATATAATAAGATATGCATGCACATGTAAAATGAAT [TGCATGCA_site499]”, the figure is 8.94.
As for TCGAATATCTTATAGGTGCATCATAAATACATATGT, the figure is 10.8.
Next, “TCATTTTATTATTCTACACACTTATCTATAATTATA [CACACA_site34]”: 7.2; “TTTTTTTTTTTTTTTGTGCACAATATAATTTTTAAT [GTGCAC_site9747]”: 8.64; “ATATATTGCACTTTTTGTACATAATGAAAAATTTTT [XGTACX_site8223]”: 8.1.
In the case of “TAATATATATGTATGGCACACACGGATAAATATATA [CACACA_site930]”, the “gcPBM binding intensity (ln)” value is 7.04.
As to GTTATATTTAAAATAGTGCAATAAAAATAATAATAT, the “gcPBM binding intensity (ln)” value came to 8.42.
In the case of “CATATAAGACAAAAGGTGCAATTTTAATGCTTTTAT [GTGCAC_site9432]”, the “gcPBM binding intensity (ln)” value turned out to be 9.98.
As for “AATTGAATAAATTAAACATGCACAGATGTTCTATTT [TGCATGCA_site692]”, the figure is 6.89.
On to “GGTGCACCCATATACACACACAAATACAATGATAAA [CACACA_site1132]”, for which the “gcPBM binding intensity (ln)” value was 12.4.
Next, “ACACATTATAACAAGGTGCAATTTTTATACACATGT [GTGCAC_site9866]”: 10.4; “TATGTTTACATATACGTGCACATGAATGTATACATT [GTGCAC_site9894]”: 9.69; “AAAAAAAAAAAAAATACACACATATTTTATAGGGGA [CACACA_site3261]”: 7.19.
Next, “ATAAATATTGGGTGCACACACATAATATATATATAT [CACACA_site2272]”: 12.2.
As for “GCAGCAGCATTTTCAGTGCATTATTATATTGTTCAT [GTGCAC_site9926]”, the figure is 7.98.
For the sequence “ATTCTTTTTTTTTGGAAATGTATTTTTATGTTTTGT [TGCATGCA_negctrl_site426]”, the “gcPBM binding intensity (ln)” value came to 6.73.
As for “AATCCTTCATATGTAGTGCATATTAACAAAATAAAA [GTGCAC_site9500]”, the figure is 8.78; as for “ATATATTTTAGGAGAGTGCATTTAATATTATTTAAT [GTGCAC_site9444]”, 8.99; as for “ATAATTAAAAATAATATATATATAATATGATATTAT [GTGCAC_negctrl_site194]”, 6.94.
Next, “AATGATATATTTAAATGTACACATGAAATATAATAT [XGTACX_site2678]”: 7.06; “AAATACATATTTAGAAGTACATTTATACATTTAATA [XGTACX_site8871]”: 7.04; “CTATTTAAAATTTGAACACACATTATTTATTTTAAA [CACACA_site3114]”: 6.9.
Next, “CTTTGGTTATAACACACATGCACACGTAAATAAATA [TGCATGCA_site976]”: 7.63; “TATTTGTTTGAATTTTTTTTTTTTTTTTTTTATGTG [CACACA_negctrl_site966]”: 6.78; “TTTTTTTTTTTTTTTTGTCCGTACTGCTTTGTGTTT [XGTACX_site3687]”: 6.99.
For the sequence “CACCTCAATATTCACATACACACAATATCATCGAAG [CACACA_site1675]”, the “gcPBM binding intensity (ln)” value came to 7.33.
For “TTTTTTTTTTTCTTTGCACACAGATAACTTGAAATT [CACACA_site2184]”, the “gcPBM binding intensity (ln)” value is 7.2.
As for “AAAGAAATAAGGTGCACACATATACAGATATATATA [CACACA_site4399]”, the “gcPBM binding intensity (ln)” value came to 11.9.
Next, “ATGTAGAAGTAATGCACACATATGTATTTATATATA [CACACA_site5391]”: 7.26.
Turning to “TTTATATATTTATTCACACATATAATATTCCGTCGT [CACACA_site6120]”, the “gcPBM binding intensity (ln)” value turned out to be 6.88.
Next, “ATGCACTCATTGTGCACACGCATATTACGAAAAGAA [CACACA_site2638]”: 10.2.
Next, “AACACATAATAAAATTGTACCCAACATTTCTTTTGA [XGTACX_site8061]”: 6.96; “TTTTTTATTAAATATATATAATAATAATAATTTGTA [CACACA_negctrl_site1719]”: 6.88; “TTTATATTTTTTTTTGCACACTTTAAAAAAATATAT [CACACA_site1146]”: 7.4.
Next, “ATATATATATTTTATGCATGTTCATTTTCTATATTT [TGCATGCA_site442]”: 8.1; “TAATATATGTATTGCACACCTATAACCATTATTTCT [CACACA_site1498]”: 7.06; “ATGTATATATTTACGTGTACATATTCATGTGATATC [XGTACX_site5871]”: 7.
As to “GAGAAATTTATACATACACACATATATATATTATAT [CACACA_site4038]”, the “gcPBM binding intensity (ln)” value was found to be 7.16.
As for “GCACATTTTTTTATCACACATATAATTACAATATAA [CACACA_site5585]”, the figure is 7.74; as for “TTCAATAGTAAGTATACACACATATAAATAAATAAA [CACACA_site7295]”, 6.91; as for “CTCATAGTTGGGTGCACACAAAAAATTAAAAAAATA [CACACA_site3032]”, 12.3.
As for “TATATTATCAAAATGGTGCAATAATTTCTATATTAT [GTGCAC_site9772]”, the figure is 9.9.

The values are drawn from the supplement of paper PMC11417369.
